Only some compounds are listed: those with a hit (about 3.5% of all), similar ones and a draw of the others.
MITF inh: blocks human microphthalmia-associated transcription factor | O75030 | AlphaScreen MITF homodimerization, bead proximity signal | inhibition, % at 2.6 µM | 0.91% of 650,000 active; in the data active means inhibition above about 50%;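 further: 0% = vehicle wells with protein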
Target sequence (O75030 whole entry, looked up): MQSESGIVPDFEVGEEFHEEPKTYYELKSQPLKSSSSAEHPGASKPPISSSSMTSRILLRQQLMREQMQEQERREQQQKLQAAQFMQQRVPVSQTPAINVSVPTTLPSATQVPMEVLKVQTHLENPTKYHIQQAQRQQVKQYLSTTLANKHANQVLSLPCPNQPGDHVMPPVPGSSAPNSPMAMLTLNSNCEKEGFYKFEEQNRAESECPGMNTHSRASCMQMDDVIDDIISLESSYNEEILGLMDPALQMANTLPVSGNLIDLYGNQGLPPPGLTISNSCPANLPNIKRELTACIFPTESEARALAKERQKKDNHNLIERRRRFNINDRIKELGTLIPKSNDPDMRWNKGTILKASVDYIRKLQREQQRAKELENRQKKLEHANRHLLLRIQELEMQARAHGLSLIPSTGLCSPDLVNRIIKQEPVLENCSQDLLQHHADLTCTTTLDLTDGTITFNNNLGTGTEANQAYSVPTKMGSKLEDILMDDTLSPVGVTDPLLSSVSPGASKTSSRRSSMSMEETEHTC
FBW7 activator: activators of human E3 ligase FBW7; Q969H0; AlphaScreen FBW7–phospho-cyclin E peptide binding, activator screen; normalized activity (activation), % at 26.1 µM; 0.13% of 650,000 active; AID 1259310; in the data active means normalized activity above about 1.9%;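 further: purified mutant Fbw7 with reduced substrate affinity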
GPR151 activ: activates the human receptor GPR151. PathHunter beta-arrestin GPR151 cells, luminescence. activation, % at 11.2 µM. 1% of 650,000 active. Q8TDV0; in the data active means activation above about 4.9%;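 further: 0% = median of compound wells and 100% = cells with positive control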
TEAD-YAP block: TEAD-YAP interaction inhibition; HEK-TIYL cells, TEAD-Gal4/YAP UAS-luciferase luminescence; inhibition, % at 9.12 µM; 1.4% of 640,000 active; AID 1259422; in the data active means inhibition above about 32%;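 further: 0% = median of test compound wells and 100% = reference inhibitor wells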
* = called active by the depositor.

How did CCN(CC)C(=O)Cn1cnc2sc(C(=O)Nc3nc4ccccc4s3)c(C)c2c1=O do in these assays?
MITF inh: -7; FBW7 activator: 0; GPR151 activ: 0; TEAD-YAP block: 80*

What do the screens show for `O=C(Nc1ccncc1)c1ccc(COc2ccccc2Cl)cc1`?
MITF inh: 16; FBW7 activator: 1; GPR151 activ: -4; TEAD-YAP block: 60*

Results for O=C1N/C(=C/c2cccc(F)c2)C(=O)N1Cc1ccc(Br)cc1 ?
MITF inh: 1; FBW7 activator: 0; GPR151 activ: -1; TEAD-YAP block: 55*

Results for CCC(C)N1C(=O)S/C(=C/c2cc(C)n(-c3ccccn3)c2C)C1=O (configuration not stated) ?
MITF inh: 7; FBW7 activator: 0; GPR151 activ: 2; TEAD-YAP block: 41*

Results for O=C(CCN1CCN(c2ccccc2)CC1)N/N=C/c1ccc(O)c(O)c1O ?
MITF inh: 70*; FBW7 activator: -1; GPR151 activ: 1; TEAD-YAP block: 4

Results for COc1ccccc1CNc1ccc(C(=O)N2CCCC2)cc1S(=O)(=O)Nc1cccc(C(F)(F)F)c1 ?
MITF inh: 18; FBW7 activator: 0; GPR151 activ: 2; TEAD-YAP block: -1

What do the screens show for `O=C(CCl)Nc1ccc(Cl)c(C(F)(F)F)c1`?
MITF inh: -1; FBW7 activator: 0; GPR151 activ: 2; TEAD-YAP block: 39*

What do the screens show for `O=C(c1cc2c(ccc3ccccc32)oc1=O)N1CCOCC1`?
MITF inh: -6; FBW7 activator: 0; GPR151 activ: 0; TEAD-YAP block: -29

How did Cc1ccccc1NC(=O)CC(C)S(=O)(=O)c1ccc2c(c1)OCC(=O)N2 (configuration not stated) do in these assays?
MITF inh: -1; FBW7 activator: 0; GPR151 activ: -2; TEAD-YAP block: -4

Results for Cc1ccc(/C=C2/Sc3ccccc3N(CC(=O)NCCN3CCCC3)C2=O)cc1 ?
MITF inh: -5; FBW7 activator: 0; GPR151 activ: 2; TEAD-YAP block: -5

Results for Cc1ccc(CN2CCN(Cc3ccc(F)cc3)CC2CCO)cc1 (configuration not stated) ?
MITF inh: 10; FBW7 activator: 0; GPR151 activ: -1; TEAD-YAP block: -5

How did O=C(Nc1ccccc1-c1ccccc1)C1CCN(c2cnccn2)CC1 do in these assays?
MITF inh: 0; FBW7 activator: 0; GPR151 activ: 0; TEAD-YAP block: 0

Results for c1cncc(CNc2nc(N3CCC(N4CCOCC4)CC3)nc3c2ncn3-c2ccsc2)c1 ?
MITF inh: 9; FBW7 activator: 0; GPR151 activ: 0; TEAD-YAP block: 9

How did Cc1cc(C(=O)N/N=C/c2cc([N+](=O)[O-])ccc2O)c2ccccc2n1 do in these assays?
MITF inh: 102*; FBW7 activator: 0; GPR151 activ: 0; TEAD-YAP block: 17

What do the screens show for `CC1(C)[C@H]2CC=C(CN3CCc4nnc(CNC(=O)CCc5cccnc5)n4CC3)[C@@H]1C2`?
MITF inh: 5; FBW7 activator: 0; GPR151 activ: 0; TEAD-YAP block: -2

What do the screens show for `COc1ccc(N2CCN(c3ncnc4c3cnn4CCNC(=O)c3cccs3)CC2)cc1`?
MITF inh: -7; FBW7 activator: 0; GPR151 activ: 1; TEAD-YAP block: 37*

How did Cc1cc(N(C)C)nc(NCCNC(=O)C(C)(C)Oc2ccc(Cl)cc2)n1 do in these assays?
MITF inh: 9; FBW7 activator: 1; GPR151 activ: -2; TEAD-YAP block: 32*

How did O=C(Nc1ccc2ncccc2c1)c1ccco1 do in these assays?
MITF inh: -8; FBW7 activator: 0; GPR151 activ: -1; TEAD-YAP block: -53

How did COc1ccc(/C=N/NC(=O)c2cc([N+](=O)[O-])ccc2O)cc1 do in these assays?
MITF inh: -5; FBW7 activator: 0; GPR151 activ: -9; TEAD-YAP block: 33*

How did CCN1/C(=C/C=C/c2oc3ccc4ccccc4c3[n+]2CC)Oc2ccc3ccccc3c21 do in these assays?
MITF inh: -8; FBW7 activator: 0; GPR151 activ: 2; TEAD-YAP block: 78*

How did CC(C)c1ccc(NC(=O)c2cc(S(=O)(=O)N3CCN(Cc4ccc5c(c4)OCO5)CC3)ccc2F)cc1 do in these assays?
MITF inh: -1; FBW7 activator: 0; GPR151 activ: 2; TEAD-YAP block: 5

What do the screens show for `CCCOc1ccc(NC(=O)CC2C(=O)N(c3ccc(Cl)cc3)C(=S)N2Cc2cccnc2)cc1` (configuration not stated)?
MITF inh: 10; FBW7 activator: 0; GPR151 activ: 0; TEAD-YAP block: -3

How did Cc1ccc(C(NC(=O)C2CCCCC2)c2ccc3cccnc3c2O)cc1 (configuration not stated) do in these assays?
MITF inh: 30; FBW7 activator: 0; GPR151 activ: 2; TEAD-YAP block: 34*

What do the screens show for `O=C(N/N=C/c1cccnc1)c1cc(Br)ccc1OCc1ccccc1`?
MITF inh: 23; FBW7 activator: 0; GPR151 activ: -2; TEAD-YAP block: 33*

What do the screens show for `CC(=O)c1ccc(NC(=O)CC(C)c2ccccc2)cc1` (configuration not stated)?
MITF inh: 8; FBW7 activator: 0; GPR151 activ: 2; TEAD-YAP block: -18

What do the screens show for `C=CCOC(=O)C1=C(C)N=C2SCCC(=O)N2C1c1ccc(OCC)cc1` (configuration not stated)?
MITF inh: 22; FBW7 activator: 0; GPR151 activ: -1; TEAD-YAP block: 6

How did COc1ccc(/C=N/Nc2ncnc3nc[nH]c23)c(OC)c1 do in these assays?
MITF inh: 9; FBW7 activator: 0; GPR151 activ: -3; TEAD-YAP block: 38*

What do the screens show for `Clc1ccc(Nc2nc3nonc3nc2Nc2ccc(Cl)cc2)cc1`?
MITF inh: 13; FBW7 activator: 0; GPR151 activ: 2; TEAD-YAP block: 92*

What do the screens show for `COc1ccc(CN2CCN(C(=O)c3cccs3)CC2)cc1OC`?
MITF inh: 37; FBW7 activator: 0; GPR151 activ: -2; TEAD-YAP block: 1

How did Cc1c2c(=O)n(-c3nc4ccccc4s3)[nH]c2cc(=O)n1Cc1ccccc1Cl do in these assays?
MITF inh: 91*; FBW7 activator: 0; GPR151 activ: 0; TEAD-YAP block: 9

How did CN(CC(=O)Nc1ccc(Cl)cc1)C(=O)CCl do in these assays?
MITF inh: -13; FBW7 activator: 0; GPR151 activ: 0; TEAD-YAP block: 71*

Results for C=CCc1ccc(OCCNC2CCCC2)c(OC)c1 ?
MITF inh: 25; FBW7 activator: 0; GPR151 activ: -1; TEAD-YAP block: -16

How did O=C(Nc1ccc(F)cc1)/C(Cl)=C/c1ccccc1 do in these assays?
MITF inh: 7; FBW7 activator: 1; GPR151 activ: -3; TEAD-YAP block: -19

How did Cn1nnnc1SCC1=C(C(=O)O)N2C(=O)C(N)C2SC1 (configuration not stated) do in these assays?
MITF inh: 37; FBW7 activator: 0; GPR151 activ: -1; TEAD-YAP block: 3

What do the screens show for `O=C(Cc1ccccc1)NC(c1ccccc1)c1ccc2cccnc2c1O` (configuration not stated)?
MITF inh: 28; FBW7 activator: -2; GPR151 activ: -1; TEAD-YAP block: 58*

Results for O=C(CNC(=O)C(c1ccccc1)c1ccccc1)N/N=C/c1ccccc1O ?
MITF inh: -12; FBW7 activator: 0; GPR151 activ: 0; TEAD-YAP block: 18

High-throughput results (PubChem)
